Experimental data from PubChem BioAssay (EPA / NIEHS).
Calls of active or inactive are those of the source. The calls were made as follows: active = hit-call score of the fitted dose curve at least 0.9, where 1 is the maximum; inactive = score below 0.9.

read-out: Urokinase-type plasminogen activator receptor (uPAR), PLAUR (gene 5329); experiment: BSK_BE3C_uPAR: BioMAP Diversity Plus: BE3C Assay for Urokinase-type plasminogen activator receptor (uPAR) Biomarker Activity (AID 2283039); conditions: primary human bronchial epithelial cells; actives raise or lower the signal;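 as to outcome: uPAR protein level measured by ELISA on the cells; cells exposed to compound for one day before measurement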
How it was run: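 ELISA readout of uPAR on human lung primary bronchial epithelial cells, 24 h post-dosing. Bidirectional curve fit relative to DMSO vehicle baseline; gain or loss of signal both scored.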

Row | Structure (SMILES) | outcome | AC50
1 | N#Cc1ccc(CC(=NNC(=O)Nc2ccc(OC(F)(F)F)cc2)c2cccc(C(F)(F)F)c2)cc1 | inactive | 
2 | BrC1CCC(Br)C(Br)CCC(Br)C(Br)CCC1Br (centres undefined) | inactive | 
3 | COc1cc(C=O)ccc1OC(=O)C(C)C | inactive | 
4 | CCc1c(C)cc(N)c(CC)c1N | inactive | 
5 | O=C1OC2(c3cc(Br)c(O)c(Br)c3Oc3c2cc(Br)c(O)c3Br)c2c(Cl)c(Cl)c(Cl)c(Cl)c21 |  | 840 nM (active)
6 | CNC[C@H](O)c1cccc(O)c1 | inactive | 
7 | Cc1ccc2n[nH]nc2c1 | inactive | 
8 | CC(C)Oc1ccccc1O | inactive | 
9 | CCCCC/C=C/C=C/C=O | inactive | 

read-out: Interleukin-6 (IL6), IL6 (gene 3569); experiment: BSK_CASM3C_IL6: BioMAP Diversity Plus: CASM3C Assay for Interleukin-6 (IL6) Biomarker Activity for (AID 2283040); conditions: primary human coronary artery smooth muscle cells; actives raise or lower the signal

Row | Structure (SMILES) | outcome | AC50
10 | N#Cc1ccc(CC(=NNC(=O)Nc2ccc(OC(F)(F)F)cc2)c2cccc(C(F)(F)F)c2)cc1 | inactive | 
11 | O=[N+]([O-])c1cc(C(F)(F)F)ccc1Cl | inactive | 
12 | BrC1CCC(Br)C(Br)CCC(Br)C(Br)CCC1Br (centres undefined) | inactive | 
13 | CC(=O)[C@H]1CC[C@H]2[C@@H]3CC=C4C[C@@H](O)CC[C@]4(C)[C@H]3CC[C@]12C | inactive | 
14 | CCn1c2ccccc2c2cc(N)ccc21 | inactive | 
15 | COc1cc(C=O)ccc1OC(=O)C(C)C | inactive | 
16 | CCc1c(C)cc(N)c(CC)c1N | inactive | 
17 | c1ccc2sc(SN(C3CCCCC3)C3CCCCC3)nc2c1 | inactive | 
18 | O=C(O)c1ccc([N+](=O)[O-])cc1 | inactive | 
19 | CC[Si](OC(C)=O)(OC(C)=O)OC(C)=O | inactive | 
20 | CC1CCC(C(C)CS)CC1S (centres undefined) |  | 33500 nM (active)
21 | O=C(O)C[C@H](O)C[C@H](O)/C=C/c1c(C2CC2)nc2ccccc2c1-c1ccc(F)cc1 |  | 4.1 nM (active)
22 | c1ccc2c(c1)c1cccc3ccc4cccc2c4c31 | inactive | 
23 | O=C1OC2(c3cc(Br)c(O)c(Br)c3Oc3c2cc(Br)c(O)c3Br)c2c(Cl)c(Cl)c(Cl)c(Cl)c21 | inactive | 
24 | CNC[C@H](O)c1cccc(O)c1 | inactive | 
25 | Cc1ccc2n[nH]nc2c1 | inactive | 
26 | COC(=O)c1ccc(C)cc1 | inactive | 
27 | CC(C)Oc1ccccc1O | inactive | 
28 | O=C=NC1CCC(CC2CCC(N=C=O)CC2)CC1 (centres undefined) | inactive | 
29 | O=P(c1ccccc1)(c1ccccc1)c1ccccc1 | inactive | 
30 | CN(CCOc1ccc(CC2SC(=O)NC2=O)cc1)c1ccccn1 (centres undefined) | inactive | 
31 | CC(=O)Nc1ccccc1O | inactive | 
32 | CCCCCCCCCC=O | inactive | 
33 | CCCCC/C=C/C=C/C=O | inactive | 
34 | CCCCCCCCC=O | inactive | 
